# Assay results: PubChem BioAssay
# A number with no mark means an inactive call. For some assays here: Entries with a potency or affinity are not part of this list. The source made the active and inactive calls. Unless noted, how the calls were made is not given here.
# Experiments:
# [1] = antimalarial activity against Dd2 strain (AID 2302;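 active means growth inhibition above 50% at the single 2 µM test dose, taken to imply half-maximal potency below 2 µM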;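 further: 0% = DMSO untreated growth and 100% = chloroquine plus artemisinin killed control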); conditions: P. falciparum Dd2 in RBCs, LDH growth readout, 72 h; at 2 µM; active compounds read high
# [2] = human hepatoma cell viability loss – ATP luminescence, cytotoxicity control for P. falciparum antimalarial project, primary screen (AID 2303;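 active means inhibition above 50%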;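 further: 0% = DMSO wells and 100% = digitonin-killed cells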); conditions: HepG2 viability, 24-48 h, at 10 µM, active compounds read high
# [3] = molecular target: L-lactate dehydrogenase (Plasmodium falciparum (isolate CDC / Honduras)) (UniProt Q27743); test: PfLDH activity inhibition – cell lysate, 3D7 strain, counter-screen for P. falciparum growth inhibition project (AID 2304);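 further: 0% = vehicle and 100% = reference inhibitor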; conditions: P. falciparum 3D7 crude extract, LDH APAD/NBT absorbance; at 2 µM; active compounds read high
# Chain of L-lactate dehydrogenase (Plasmodium falciparum (isolate CDC / Honduras)) (Q27743 whole entry, looked up): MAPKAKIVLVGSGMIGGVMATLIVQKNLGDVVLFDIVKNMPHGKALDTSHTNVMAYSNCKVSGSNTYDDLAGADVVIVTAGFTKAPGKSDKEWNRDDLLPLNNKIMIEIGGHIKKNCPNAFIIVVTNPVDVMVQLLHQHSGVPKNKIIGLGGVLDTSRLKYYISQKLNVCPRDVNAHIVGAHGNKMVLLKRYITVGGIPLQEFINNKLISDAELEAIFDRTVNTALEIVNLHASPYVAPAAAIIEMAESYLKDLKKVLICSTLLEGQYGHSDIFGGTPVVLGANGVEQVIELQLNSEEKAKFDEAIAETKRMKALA
# [4] = inhibition of 3D7 malaria parasite growth – strain 3D7 (AID 2306);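 further: 0% = DMSO wells and 100% = chloroquine plus artemisinin control wells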; conditions: P. falciparum 3D7 erythrocytic growth, LDH absorbance, 72 h; at 2 µM; active compounds read high
# [5] = molecular target: Calcium-dependent protein kinase 1 (Plasmodium falciparum (isolate 3D7)) (UniProt P62344); test: PfCDPK1 kinase inhibitors, biochemical, TCAMS library (AID 1159585; cut-off not given, nearly all actives have IC50 up to about 0.98 µM;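 further: inhibitors leave more ATP so luminescence rises with inhibition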); conditions: recombinant PfCDPK1, Kinase-Glo ATP depletion luminescence
# Chain of Calcium-dependent protein kinase 1 (Plasmodium falciparum (isolate 3D7)) (P62344 whole entry, looked up): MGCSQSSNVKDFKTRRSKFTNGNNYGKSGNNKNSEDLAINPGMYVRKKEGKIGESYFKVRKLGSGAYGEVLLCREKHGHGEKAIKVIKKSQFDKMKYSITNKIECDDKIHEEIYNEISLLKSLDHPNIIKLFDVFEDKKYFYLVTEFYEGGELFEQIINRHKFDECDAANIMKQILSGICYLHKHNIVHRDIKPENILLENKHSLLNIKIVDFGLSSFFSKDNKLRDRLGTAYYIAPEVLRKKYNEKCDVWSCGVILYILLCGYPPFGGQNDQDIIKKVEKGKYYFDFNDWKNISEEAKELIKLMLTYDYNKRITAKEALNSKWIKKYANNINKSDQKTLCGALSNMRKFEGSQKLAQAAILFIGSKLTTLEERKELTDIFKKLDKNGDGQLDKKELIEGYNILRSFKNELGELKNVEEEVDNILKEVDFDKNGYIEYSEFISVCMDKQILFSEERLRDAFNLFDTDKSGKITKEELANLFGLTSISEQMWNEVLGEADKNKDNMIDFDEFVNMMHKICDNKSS
# [6] = molecular target: Plasmodium falciparum protein kinase 6 (PK6, PF3D7_1337100) (UniProt Q8IDW1); test: PfPK6 kinase inhibitors, biochemical, TCAMS library (AID 1159586); conditions: recombinant PfPK6, Kinase-Glo ATP depletion luminescence
# Chain of Plasmodium falciparum protein kinase 6 (PK6, PF3D7_1337100) (Q8IDW1 1-305): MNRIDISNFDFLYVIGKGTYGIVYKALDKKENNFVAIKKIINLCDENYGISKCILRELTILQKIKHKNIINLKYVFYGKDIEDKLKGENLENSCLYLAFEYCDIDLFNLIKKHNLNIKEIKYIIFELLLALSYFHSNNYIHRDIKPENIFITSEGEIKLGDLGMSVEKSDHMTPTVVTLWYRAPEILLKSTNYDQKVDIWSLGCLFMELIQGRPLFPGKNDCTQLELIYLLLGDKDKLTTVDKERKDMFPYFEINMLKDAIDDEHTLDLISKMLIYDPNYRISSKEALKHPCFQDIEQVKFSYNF
# [7] = molecular target: Protein kinase 7 (PK7), Plasmodium falciparum 3D7 (PF3D7_0213400) (UniProt Q7YTF7); test: inhibition of Plasmodium PK7 catalytic activity – biochemical, TCAMS antimalarial set, Kinase-Glo luminescence (AID 1159587); conditions: recombinant PfPK7, Kinase-Glo ATP depletion luminescence
# Chain of Protein kinase 7 (PK7), Plasmodium falciparum 3D7 (PF3D7_0213400) (Q7YTF7 1-343): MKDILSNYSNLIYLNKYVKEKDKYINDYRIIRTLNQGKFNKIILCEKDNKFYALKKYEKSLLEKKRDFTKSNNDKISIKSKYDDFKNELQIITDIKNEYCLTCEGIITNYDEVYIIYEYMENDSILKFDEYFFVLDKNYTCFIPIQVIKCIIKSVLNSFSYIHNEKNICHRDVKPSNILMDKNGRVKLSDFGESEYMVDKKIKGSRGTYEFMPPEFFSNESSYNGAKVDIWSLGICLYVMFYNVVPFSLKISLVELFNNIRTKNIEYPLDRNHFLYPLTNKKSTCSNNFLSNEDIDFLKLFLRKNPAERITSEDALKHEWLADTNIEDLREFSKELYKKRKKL
# [8] = molecular target: Calcium-dependent protein kinase 4 (Plasmodium falciparum (isolate 3D7)) (UniProt Q8IBS5); test: PfCDPK4 kinase inhibitors, biochemical, TCAMS library (AID 1159588; cut-off not given, nearly all actives have IC50 up to about 0.91 µM); conditions: recombinant PfCDPK4, Kinase-Glo ATP depletion luminescence
# Chain of Calcium-dependent protein kinase 4 (Plasmodium falciparum (isolate 3D7)) (Q8IBS5 whole entry, looked up): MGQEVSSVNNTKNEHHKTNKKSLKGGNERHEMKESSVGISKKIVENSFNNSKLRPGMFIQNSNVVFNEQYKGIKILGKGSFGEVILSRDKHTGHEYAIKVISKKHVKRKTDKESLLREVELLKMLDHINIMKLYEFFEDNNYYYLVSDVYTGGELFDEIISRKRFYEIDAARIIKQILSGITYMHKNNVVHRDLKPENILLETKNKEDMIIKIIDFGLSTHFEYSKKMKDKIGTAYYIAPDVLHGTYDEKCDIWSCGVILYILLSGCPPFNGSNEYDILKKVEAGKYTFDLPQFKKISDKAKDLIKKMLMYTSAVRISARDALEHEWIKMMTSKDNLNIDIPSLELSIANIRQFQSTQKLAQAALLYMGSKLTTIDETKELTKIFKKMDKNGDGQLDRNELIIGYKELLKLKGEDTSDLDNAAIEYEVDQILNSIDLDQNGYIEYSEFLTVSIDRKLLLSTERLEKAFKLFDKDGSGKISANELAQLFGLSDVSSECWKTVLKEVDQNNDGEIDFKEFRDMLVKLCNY
SMILES,growth inhibition [1],inhibition [2],inhibition [3],growth inhibition [4],outcome [5],outcome [6],outcome [7],outcome [8]
Cc1cccc2[nH]c(-c3ccc(-c4ccc(NC(=O)CN5CCN(C)CC5)cc4)s3)nc12,86% (active),56% (active),-9%,95% (active),inactive,inactive,inactive,inactive
FC(F)(F)Oc1ccc(-c2cnc3ccc(NCc4ccncc4)nn23)cc1,54% (active),19%,-3%,97% (active),inactive,inactive,inactive,inactive
CN1CCC(NCc2ccc(-c3ccc(S(=O)(=O)NCc4ccccc4)c(F)c3)cc2)CC1,89% (active),53% (active),-3%,99% (active),inactive,inactive,inactive,inactive
CC1(C)N=C(N)N=C(N)N1c1cccc(Cl)c1,96% (active),69% (active),-1%,96% (active),inactive,inactive,inactive,inactive
O=C(Nc1nccs1)c1cc(-c2cccnc2)nc2ccc(Br)cc12,79% (active),7%,5%,100% (active),inactive,inactive,inactive,inactive
Cc1ccccc1Cc1cccc(/N=C(\N)Nc2ccc(Cl)cc2)n1,56% (active),48%,-7%,91% (active),inactive,inactive,inactive,inactive
CC(C)Sc1nc2c(c(=O)n1Cc1ccco1)C1(CCCCC1)Cc1ccccc1-2,99% (active),10%,0%,100% (active),inactive,inactive,inactive,inactive
Cc1ccc(O)cc1Nc1ccnc2cc(-c3ccncc3)ccc12,84% (active),16%,6%,100% (active),inactive,inactive,inactive,inactive
Cc1cccc2[nH]c(-c3ccc(-c4cccc(NC(=O)CCc5cnc[nH]5)c4)cc3)nc12,14%,13%,4%,101% (active),inactive,inactive,inactive,inactive
COC(=O)c1cccc(OCCNC2CCN(C[C@H](O)c3ccnc4ccc(OC)cc34)CC2)c1,96% (active),-7%,-10%,100% (active),inactive,inactive,inactive,inactive
CCCCCCN1CCC(NCc2ccc(OCCN3CCCC3)cc2)CC1,93% (active),23%,0%,101% (active),inactive,inactive,inactive,inactive
CCCC(=O)Nc1ccc(OCCCCN(Cc2ccccc2C(F)(F)F)c2ccc(C(F)(F)F)c(C#N)c2)cc1,94% (active),6%,0%,94% (active),inactive,inactive,inactive,inactive
CC(CN(C)C)C(=O)Nc1ccc(-c2ccc(-c3nc4ccccc4[nH]3)cc2)cc1 (stereo not given),83% (active),2%,-3%,99% (active),inactive,inactive,inactive,inactive
O=C(Nc1ccc(N2CCN(Cc3ccccc3)CC2)cc1)c1cccs1,86% (active),-1%,2%,87% (active),inactive,inactive,inactive,inactive
O=C(Nc1ccccc1)Nc1cccc(-c2ccc(-c3nc4ccc(C(F)(F)F)cc4[nH]3)cc2)c1,37%,48%,-3%,101% (active),inactive,inactive,inactive,inactive
O=S(=O)(c1c(Cl)cc(Cl)cc1Cl)N1CCCCC(c2ccc(F)c(F)c2)=N1,65% (active),5%,-1%,87% (active),inactive,inactive,inactive,inactive
O=C(Nc1cccc(CN2CCCN(Cc3ccc4c(c3)OCO4)CC2)c1)c1ccc2ccccc2c1,14%,7%,-2%,86% (active),inactive,inactive,inactive,inactive
Cc1cccc2[nH]c(-c3ccc(-c4cccc(CN5CCC(C(N)=O)CC5)c4)cc3)nc12,16%,9%,6%,87% (active),inactive,inactive,inactive,inactive
Cc1noc(C)c1-c1cccc(CNCc2ccc(-c3cccc(-c4nc5ccc(C(F)(F)F)cc5[nH]4)c3)cc2)c1,97% (active),37%,3%,101% (active),inactive,inactive,inactive,inactive
CCN(CC)CCN(Cc1ccc(-c2ccc(C(F)(F)F)cc2)cc1)C(=O)c1ccc(-c2ccc(C#N)cc2)cc1,31%,38%,-5%,89% (active),inactive,inactive,inactive,inactive

SMILES,growth inhibition [1],inhibition [2],inhibition [3],growth inhibition [4],outcome [5],outcome [6],outcome [7],outcome [8]
Cc1ccccc1C1CCN(C2CCC(NC(=O)/C=C/c3ccc(Cl)cc3)CC2)CC1 (stereo not given),25%,78% (active),4%,99% (active),inactive,inactive,inactive,inactive
CC(C)(C)Nc1cc(C2CC2)nc(-c2ccccn2)n1,75% (active),-2%,-1%,88% (active),inactive,inactive,inactive,inactive
Cc1cccc2[nH]c(-c3ccc(-c4cccc(CN5CCN(CC6CCCN(C)C6)CC5)c4)s3)nc12 (stereo not given),99% (active),47%,4%,100% (active),inactive,inactive,inactive,inactive
COc1ccc(CNC2CCN(C)CC2)cc1-c1ccc(S(=O)(=O)NCCN2CCCC2)s1,1%,2%,-2%,90% (active),inactive,inactive,inactive,inactive
CC(C)OCCCNC(=O)c1nc(-c2cccc(C(F)(F)F)c2)sc1C(C)C,34%,-7%,-8%,94% (active),inactive,inactive,inactive,inactive
O=C(Nc1cccc(C(F)(F)F)c1)c1ccc(S(=O)(=O)NC2CCN(CC3CCCCC3)CC2)cc1,-3%,25%,0%,83% (active),inactive,inactive,inactive,inactive
C=C(C)Cn1cc(C2CCN(CCN3CCC(CNC(=O)c4ccc(-c5ccc(C#N)cc5)cc4)CC3)CC2)c2ccccc21,94% (active),64% (active),-3%,99% (active),inactive,inactive,inactive,inactive
CC1(C)N=C(N)N=C(N)N1OCCCO,-1%,27%,-2%,96% (active),inactive,inactive,inactive,inactive
Cc1cc(C(=O)Nc2ccc3c(ccn3C3CCCN(Cc4ccc(C(F)(F)F)cc4F)CC3)c2)no1 (stereo not given),95% (active),19%,-1%,92% (active),inactive,inactive,inactive,inactive
O=C(Nc1ccc(-c2nc3ccccc3[nH]2)cc1)c1ccc(N2CCCC2)c([N+](=O)[O-])c1,95% (active),43%,-1%,100% (active),inactive,inactive,inactive,inactive
COc1ccc2nccc([C@@H](O)CN3CCC(NCc4cc5oc(=O)[nH]c5cc4Cl)CC3)c2c1,91% (active),1%,-2%,101% (active),inactive,inactive,inactive,inactive
O=C(NC(=O)c1ccccc1)NC1CCN(c2ccnc3cc(Cl)ccc23)C1 (stereo not given),99% (active),32%,-2%,101% (active),inactive,inactive,inactive,inactive
N=c1n(CCN2CCCCC2)c2ccccc2n1CC(O)c1cccc(Br)c1 (stereo not given),33%,25%,-1%,86% (active),inactive,inactive,inactive,inactive
O=C(Nc1cccc(OC2CCN(Cc3ccccc3)CC2)c1)c1ccc(Cl)c(Cl)c1,45%,16%,-4%,101% (active),inactive,inactive,inactive,inactive
CN(C)CCCn1cncc1-c1ccc2ncnc(Nc3ccc4c(cnn4Cc4ccccc4)c3)c2c1,77% (active),17%,-2%,101% (active),inactive,inactive,inactive,inactive
COc1ccc(O)c(-c2sc(N=C(N)N)nc2-c2ccccc2)c1,96% (active),2%,-2%,101% (active),inactive,inactive,inactive,inactive
C=CC[C@H](C[C@H](O)[C@H](Cc1ccccc1)NC(=O)c1nn(-c2ccccc2)nc1C)C(=O)NC1CCCCC1,3%,6%,5%,94% (active),inactive,inactive,inactive,inactive
COc1ccccc1CCNc1nc(C)cc(N[C@@H](Cc2ccccc2)C(=O)Nc2ccccc2)n1,86% (active),30%,0%,101% (active),inactive,inactive,inactive,inactive
Fc1cccc(CNc2ncc(-c3ccsc3)c(-c3nccs3)n2)c1,85% (active),15%,0%,91% (active),inactive,inactive,inactive,inactive
CN(C)c1c(CNCCCCCCNCc2ccc3ccccc3c2N(C)C)ccc2ccccc12,51% (active),100% (active),-2%,100% (active),inactive,inactive,inactive,inactive
